Data on 23 molecules can be found in PubChem BioAssay (Tox21).

“And” between values parts separate entries of the source, which are not always exact repeats. Identical values can stand only once. Records with an inconclusive call do not appear. Where a call stands in place of a potency, no number is given. More than one record can exist for a structure, and the calls need not agree. The source made the active and inactive calls. Unless noted, the call rests on the fitted dose curve; in most records, active means well fitted activation curve with a large enough effect in the repeat runs; inconclusive means weak or mixed curves, or effect the other way; inactive means no such curve, though single readings can be large or run the other way.

The first test in a line: qHTS assay to identify small molecule antagonists of the estrogen related receptor signaling pathway with the pleiotropic PPARgamma coactivator (PGC) from Tox21 10K library - cell viability counter screen (AID 1224840; active means well fitted cell-killing curve with a large enough effect in the repeat runs, not every such curve was filed as active; further: nearly all actives have a fitted effect of over 40% in size). Conditions: PGC/ERR reporter cells viability, CellTiter-Fluor, 17.5 h; series mostly up to 92.4 µM; viability change, negative = cytotoxic: at the top concentration. In a few lines: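 Multiplexed viability counter screen in the PGC/ERR cell line: cells treated with DMSO-dissolved compounds for 17.5 hours at 37 C, then viability measured as CellTiter-Fluor fluorescence.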
A general note: In qHTS, concentration-response curves come from the screen itself.
On to `OCCc1ccccc1`, for which the Potency result was “inactive”.

Take `NC(N)=NC(=O)c1nc(Cl)c(N)nc1N`: the Potency result was “inactive”.

Take `NC(=O)c1ccccc1O`: the Potency entry was “inactive”.

With `CC1(C)[C@@H]2CC[C@@]1(C)C(=O)C2`, the Potency entry is “inactive”.

For the molecule `Cc1cc(=O)n(-c2ccccc2)n1C`, the Potency entry was “inactive”.

As for `CCOc1ccc(NC(=O)CC(C)O)cc1` (stereo not given), the Potency result was “inactive”.

For the molecule `NC(=O)c1cnccn1`, the Potency entry is “inactive”.

In the case of `O=c1ccc2ccccc2o1`, the Potency result is “inactive”.

Consider `Cc1noc(NS(=O)(=O)c2ccc(N)cc2)c1C`, for which the Potency result was “inactive”.

As to `Cc1cc(=O)[nH]c(=S)[nH]1`, the Potency entry is “inactive”.

As to `Cc1ccccc1C(OCCN(C)C)c1ccccc1` (stereo not given), the Potency result is “inactive”.

For `O=S(=O)(O)c1ccc2cc(O)ccc2c1`, the Potency entry was “inactive”.

The next test in a line: qHTS assay to identify small molecule antagonists of the estrogen related receptor signaling pathway with the pleiotropic PPARgamma coactivator (PGC) from Tox21 10K library (AID 1224841; call rule not given here; further: actives are mostly falling curves and most rising ones were filed inactive; nearly all actives have a fitted effect of over 50% in size; further: potency means the concentration at half of the fitted maximal effect). The settings on record: PGC/ERR reporter cell line, ONE-Glo luciferase, 18 h; series mostly up to 92.4 µM; activity, negative = inhibition: at the top concentration. In a few lines:
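Steps: plate 2,000 PGC/ERR cells per well; incubate 6 h at 37 C with 5% CO2; transfer compounds from DMSO stocks by pin tool; incubate 18 h at 37 C; add One-Glo; measure luminescence 30 min later.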
In the case of `O=c1cc[nH]c(=S)[nH]1`, the Potency result was “inactive”.

As to `CCCCC1C(=O)N(c2ccccc2)N(c2ccccc2)C1=O`, the Potency result was “inactive”.

`O=C(O)CCC(=O)O`: the Potency result was “inactive”.

For the molecule `COc1ccc2[nH]cc(CCNC(C)=O)c2c1`, the Potency result is “inactive”.

On to `CC(=O)OCC(COC(C)=O)OC(C)=O`, for which the Potency result was “inactive”.

In the case of `OC(Cn1cncn1)(Cn1cncn1)c1ccc(F)cc1F`, the Potency result is “inactive”.

For `CCCN(CCC)S(=O)(=O)c1ccc(C(=O)O)cc1`, the “activity, negative = inhibition” value is 15.2% [at 42.5 µM] (inactive).

For the molecule `NNC(=O)c1ccncc1`, the Potency result is “inactive”.

Turning to `O=C1CN(/N=C/c2ccc([N+](=O)[O-])o2)C(=O)N1`, the Potency was 19.3 µM (active) and 24.3 µM (active) and 16.8 µM (active).

For `CCCCOC(=O)CC(CC(=O)OCCCC)(OC(C)=O)C(=O)OCCCC`, the Potency entry is “inactive and 24.6 µM (active)”.

For `CCCCC(CC)COC(=O)/C=C/c1ccc(OC)cc1` (stereo not given), the Potency entry was “inactive”.

Turning to `CC1(C)[C@@H]2CC[C@@]1(C)C(=O)C2`, the Potency entry was “inactive”.

For `Cc1cc(=O)n(-c2ccccc2)n1C`, the Potency result is “inactive”.

Consider `NC(=O)c1cnccn1`, for which the Potency entry is “inactive”.

The next test is described as follows: qHTS assay to identify small molecule agonists of the estrogen related receptor signaling pathway with the pleiotropic PPARgamma coactivator (PGC) from Tox21 10K library (AID 1224842). Further: nearly all actives have a fitted effect of over 15% in size. Conditions: PGC/ERR reporter cell line, luciferase ONE-Glo, 18 h; series mostly up to 92.4 µM; activation: at the top concentration. The method, boiled down: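 Luminescence from One-Glo (30 min, room temperature) measured after PGC/ERR cells had 18 h at 37 C with pinned compound (23 nL in DMSO). Cells had been seeded at 2,000 per well and pre-incubated 6 h.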
For the molecule `O=c1cc[nH]c(=S)[nH]1`, the Potency result is “inactive”.

As for `CCCCC1C(=O)N(c2ccccc2)N(c2ccccc2)C1=O`, the Potency entry is “inactive”.

As for `O=C(O)CCC(=O)O`, the Potency entry is “inactive”.

With `COc1ccc2[nH]cc(CCNC(C)=O)c2c1`, the Potency entry is “inactive”.

In the case of `CC(=O)OCC(COC(C)=O)OC(C)=O`, the Potency entry is “inactive”.

For the molecule `CCCN(CCC)S(=O)(=O)c1ccc(C(=O)O)cc1`, the Potency result was “inactive”.

Consider `NNC(=O)c1ccncc1`, for which the Potency result is “inactive”.

Regarding `O=C1CN(/N=C/c2ccc([N+](=O)[O-])o2)C(=O)N1`, the Potency result was “inactive”.

Regarding `CCCCOC(=O)CC(CC(=O)OCCCC)(OC(C)=O)C(=O)OCCCC`, the Potency result is “inactive”.

On to `CCCCC(CC)COC(=O)/C=C/c1ccc(OC)cc1` (stereo not given), for which the Potency result is “inactive”.

On to `CC1(C)[C@@H]2CC[C@@]1(C)C(=O)C2`, for which the Potency entry was “inactive”.

Consider `Cc1cc(=O)n(-c2ccccc2)n1C`, for which the Potency result is “inactive”.

As to `NC(=O)c1cnccn1`, the Potency result is “inactive”.

Turning to `Cc1ccccc1C(OCCN(C)C)c1ccccc1` (stereo not given), the Potency result is “inactive”.
